Source: PubChem BioAssay
EBV LMP1 NFkB – Epstein-Barr LMP1 NF-kappaB reporter inhibition; LMP1-induced NF-kappaB luciferase reporter cells, luminescence; inhibition, % at 12.5 µM; 350,000 tested, 0.69% active; AID 504558; in the data active = inhibition above about 41%; inconclusive = no clear call, values can overlap the other calls;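 note: 0% = neutral control wells and 100% = reference inhibitor control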
TWEAK-Fn14 inh – blocks TWEAK-Fn14 interaction in a reporter cell assay. TWEAK-stimulated Fn14 reporter cells, luciferase luminescence, 8 h. inhibition, % at 10 µM. 360,000 tested, 2% active. AID 1159606; in the data active = inhibition above about 50%
TROY signal inh – TROY signaling inhibition | Q293 LMP1-TROYcd NF-kB luciferase reporter, 4 h | inhibition, % at 10 µM | 360,000 tested, 0.98% active;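 active = compounds whose plate-normalised and pattern-corrected inhibition of the luciferase reporter signal at the single screening dose is 50% or more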
HSP90 inh – blocks HSP90-mediated luciferase refolding in reticulocyte lysate; Rabbit reticulocyte lysate, luciferase refolding luminescence, 3 h; inhibition, % at 5.6 µM; 290,000 tested, 0.91% active; AID 1789;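 active = inhibition above the screen-wide mean plus 3 SD, computed separately per campaign, cut at about 16% in these data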;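 note: 0% = DMSO wells and 100% = 60 µM geldanamycin wells; inhibitors lower the luminescence because luciferase stays unfolded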
HSF-1 act – increases HSF-1 driven luciferase reporter signal | NIH3T3-HGL HSF-1 luciferase reporter, MG132, 8 h; 100% = twice DMSO control signal | activation, % at 9 µM | 300,000 tested, 1.7% active;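 active = mean replicate activation of at least 50% with a set share of replicates each reaching 50%; inconclusive = only one of those two conditions met; inactive = mean below 50% and too few replicates reaching it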;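 note: 0% = median of the neutral control wells and 100% = twice that signal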
HSF1 inh – HSF1 inhibition; NIH3T3-HGL HSE-luciferase, MG132-induced, luminescence 8 h; active compounds read low; 300,000 tested, 0.77% active; activity change, negative = inhibition, % at 7.5 µM (by protocol);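 active = more than half of replicate wells show activity change below -50%, luminescence cut by over half; inconclusive = some wells, but at most half, below -50%; inactive = no replicate well below -50%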;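 note: luciferase reports HSF-1 transcriptional activity via heat shock element; 0% = median of DMSO wells and -100% = zero luminescence signal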
Active calls of the source: *; ? = inconclusive; nt = not tested or not shown. Rows were chosen to be rich in hits. Some 4.7% of all compounds tested hit in one or more screens of this group.

SMILES | EBV LMP1 NFkB | TWEAK-Fn14 inh | TROY signal inh | HSP90 inh | HSF-1 act | HSF1 inh
CCOc1ccc(N(C(C)C(=O)NC2CCCCCC2)S(C)(=O)=O)cc1 (stereo not given) | -1 | 91* | -20 | -1 | 2 | 1
NNC(=O)c1ccc(N2CCc3ccccc32)c([N+](=O)[O-])c1 | -4 | -11 | 9 | 5 | -33 | ?
Cc1c(C)n(Cc2ccccc2)c2ncnc(Cl)c12 | 29 | 65* | 38 | 13 | 10 | -5
COCc1ccc(C(=O)Nc2cccc(S(=O)(=O)N(C)c3ccccc3)c2)cc1 | 12 | 37 | 33 | nt | nt | nt
CC(=O)Nc1ccc(/C=N/Nc2nncc3ccccc23)cc1 | -14 | -12 | -2 | 3 | 3 | -4
COc1ccc(OC(C)C(=O)N2CCC(C)CC2)cc1 (stereo not given) | -1 | -4 | -7 | 0 | -73 | -66*
CCOC(=O)c1cc2occc2n1CC(=O)N1CCCc2ccccc21 | -14 | 1 | 1 | 2 | -74 | -66*
CC1(C(=O)NS(=O)(=O)C2CC2)CCCN(C(=O)c2ccc(F)cc2Cl)C1 (stereo not given) | nt | -15 | -15 | nt | nt | nt
Cc1nccn1CC(=O)N/N=C/c1cccs1 | -1 | 74* | -5 | 3 | 6 | -2
C#CCOCCOCCOCCNc1nc(N2CCN(C(=O)CCCCCCCCCCNC(=O)[C@@H](CCC(=O)O)n3cc(CCCCCN)nn3)CC2)nc(N2CCN(C(=O)CCCCCCCCCCNC(=O)[C@H](CCCCN)n3cc(C[C@@H](C)CC)nn3)CC2)n1 | 2 | -5 | 13 | nt | nt | nt
Cc1cccc(C(=O)Nc2ccc3ccccc3c2)c1 | -56 | -18 | -47 | 1 | 66* | 38
CC(C)(C)NC(=O)c1ccc2c(c1)CCO2 | 4 | -21 | -13 | 1 | 3 | -1
CN1/C(=C/c2cc[n+](C)c3ccccc23)C=Cc2ccccc21 | 47* | 34 | 19 | 4 | nt | nt
Cc1nnc(N/N=C/c2ccco2)n1N | -5 | 9 | -14 | -1 | 56* | 42
CCOc1ccc(C(=O)NCCn2cc(SCC(=O)Nc3cc(C)on3)c3ccccc32)cc1 | -7 | 17 | 56* | 12 | -5 | -5
CCc1nc2ccc(C(=O)NCCCn3ccnc3)cn2c1N(CC)CCOC | nt | -7 | -8 | nt | nt | nt
COc1ccc(C(=O)CC(Sc2ccccc2N)c2ccc(OC)cc2)cc1 (stereo not given) | -73 | 80* | 13 | nt | nt | nt
O=C1NC[C@@H](CCCCN2C[C@H](Cc3ccc(O)cc3)N(CC3CCCCC3)C(=O)C2=O)N(CCC2CCCCC2)C1=O | nt | 12 | 1 | nt | nt | nt
O=c1[nH]cc(Cc2ccccc2)c(=O)[nH]1 | -1 | 17 | -15 | nt | nt | nt
O=C(NCC1COc2ccccc2O1)c1ccc(F)c(S(=O)(=O)N2CCOCC2)c1 (stereo not given) | 5 | -4 | -1 | nt | nt | nt
O=C1c2ccccc2C(=O)C1c1ccc2ccccc2n1 | 32 | 95* | 49 | 0 | 33 | -3
Fc1ccc(-c2nnc(-n3nnc4ccccc43)c3ccccc23)cc1 | 53* | -9 | 5 | 1 | 5 | -1
COc1ccc(OC)c(NC(=O)C2(C)CCN2Cc2ccsc2)c1 (stereo not given) | nt | -23 | -6 | nt | nt | nt
COc1ccccc1-c1csc(C(C)(O)c2cccc(F)c2)n1 (stereo not given) | nt | -3 | 7 | nt | nt | nt
Oc1ccccc1-c1csc(-c2ccccc2)n1 | -8 | -41 | -57 | -5 | 79* | 56
SMILES | EBV LMP1 NFkB | TWEAK-Fn14 inh | TROY signal inh | HSP90 inh | HSF-1 act | HSF1 inh
CC(C)(C)C(=O)NC(=S)N1CCc2ccccc21 | -10 | -21 | -5 | -3 | 0 | -1
CC(C)(C)c1ccc(C(=O)N2CCC2(C)C(=O)NS(=O)(=O)c2ccc(C#N)cc2)cc1 (stereo not given) | nt | 1 | -6 | nt | nt | nt
Cc1nn(-c2ccccc2)c(C)c1/C=N/NC(=O)CSc1nnc(SCc2ccc(Cl)cc2)s1 | -28 | 83* | 18 | -1 | 68* | 37
CN1c2ccccc2C(O)=C(C(=S)Nc2ccc(Cl)cc2)S1(=O)=O | 7 | 9 | -20 | 6 | 60* | 27
COc1ccccc1CNc1nc(NCC2CC2)nc2ccsc12 | nt | 4 | 20 | nt | nt | nt
O=S(=O)(c1ccc(F)c(F)c1)N1CCCCCCC1 | 3 | -14 | -7 | nt | nt | nt
COc1ccc(S(=O)(=O)N2CCC(C(=O)NC3CC3)CC2)cc1C | -1 | 38 | 0 | 0 | 10 | -5
N#CC(C#N)=C1SC(=Nc2ccccc2)C(=Nc2ccccc2)N1c1ccccc1 | -4 | 27 | -55 | nt | nt | nt
CN(Cc1ccccc1)C(=O)c1ccc(NC(=O)Cc2ccc(NC(=O)C3CCN(C(=O)c4ccccc4)CC3)cc2)cc1 | -5 | -42 | 14 | nt | nt | nt
O=C1/C(=C/c2ccc3c(c2)OCO3)SC(=S)N1CCC(=O)N(CCO)c1ccccc1 | 4 | 39 | 27 | nt | nt | nt
CCN(CC)C(=O)COC(=O)c1ccc(C)c(NC(=O)c2ccco2)c1 | -21 | 25 | -5 | -2 | -67 | -59*
COc1ccc(OC(F)(F)F)cc1CC1(C)C(=O)Nc2ccc(S(=O)(=O)NC3CCCCC3)cc21 (stereo not given) | nt | 12 | 25 | nt | nt | nt
COc1ccccc1C1/C(=C(/O)c2cnn(-c3ccccc3)c2C)C(=O)C(=O)N1CCN(C)C (stereo not given) | -2 | 21 | 6 | nt | nt | nt
O=c1oc2ccc(C#CC3(O)CCCCC3)cc2cc1-n1cc(-c2ccccn2)nn1 | 9 | 58* | 41 | nt | nt | nt
C=CCOc1ccn(C)c(=O)n1 | 5 | -4 | -12 | -1 | -64 | -55*
COc1ccc2oc(=O)c(N3C(=O)c4ccccc4C3=O)cc2c1 | -5 | 6 | -11 | 2 | -72 | -66*
Cc1ccc(NCC(=O)N/N=C\C(Br)=C\c2ccccc2)cc1 | -34 | 43 | 4 | 2 | 145* | 110
O=C(Nc1ccccc1Cl)NC1(C(=O)NCCCN2CCOCC2)CCCCC1 | -2 | -7 | 6 | 5 | -8 | -8
Cc1cccc(C(O)c2ncc(-c3ccccc3)[nH]2)c1C (stereo not given) | nt | 2 | -7 | nt | nt | nt
COc1ccc(NC(=O)C2CCN(S(=O)(=O)c3c(C)nn(C)c3C)CC2)cc1 | 1 | -6 | 5 | 3 | -14 | -6
c1ccc2c(c1)Sc1cnccc1N2CC1CO1 (stereo not given) | 1 | 28 | 7 | nt | nt | nt
Nc1[nH]c(C(=O)c2ccccc2)c(-c2ccccc2C(F)(F)F)c1C(=O)NCc1ccc(F)cc1 | nt | -7 | 22 | nt | nt | nt
COc1ccc(-c2oc3c4c2C(=O)OCCOC4CCC3)cc1 (stereo not given) | nt | 6 | -3 | nt | nt | nt
COc1ccc(N=Cc2c(O)[nH]c3ccccc23)cc1 | -38 | 29 | -44 | -2 | 63* | 40
CCOC(=O)C1=C(Cn2cnc3ccccc32)NC(=O)NC1c1cc(C)ccc1C (stereo not given) | 0 | 11 | 52* | 3 | nt | nt
O=C(Cc1ccccc1F)Nc1ccc(S(=O)(=O)N2CCCCC2)cc1 | -8 | 19 | -24 | 1 | -73 | -65*
